Reference: ChEMBL document CHEMBL3988442, “University of Dundee, Small-Polar-MMV Screening Library” (2021)
The whole screen tested about 69,000 compounds, of which about 950 (1.4%) showed an effect of 50% or more. This is one part of a sample in which strong results are shown more often than they occur.

Tested on: Mycobacterium tuberculosis
Assay: Cornell M. t heat shock assay; note: in the data most compounds retested in dose-response had high values
Type: functional, organism-based
Design: dose or concentration left out as unconfirmed

Compound | Percent Effect [%]
Cc1ccsc1-c1cccc(-c2ccn(CC3CCNC3)n2)c1 (centres undefined) | 84.67
Cc1ccc(CN2CCn3c(CNC(=O)c4cccn4C)cnc3C2)s1.O=C(O)C(F)(F)F | 7.209
CCN(CC)Cc1cn2c(n1)CN(C(=O)c1cnccn1)CC2.O=C(O)C(F)(F)F | -4.073
Cc1cnn(CC2CCCN2Cc2nc3ccccc3c(=O)[nH]2)c1 (centres undefined) | 89.62
Cc1nn(C)c(C)c1S(=O)(=O)NCCn1ccc(-c2cccs2)n1 | -25.61
O=C(O)C(F)(F)F.O=C(O)C(F)(F)F.c1cc(CO[C@@H]2CC[C@H]3[C@H]2OCCN3CC2CCOCC2)ccn1 | -2.91
Cc1cc(-c2nccs2)nc(C2CCN(Cc3ccncc3)CC2)n1.Cl | -12.67
Fc1cccc(CN2C[C@@H]3CN(Cc4ccccn4)C[C@@H]3C2)c1.O=C(O)C(F)(F)F.O=C(O)C(F)(F)F | 35.12
CCn1ccc2ccnc(CC3CN(C(=O)Cn4ccnc4C)C3)c21.O=CO | -10.71
COc1ccc(CN2CCCC3(CCN(c4ccsc4)C3=O)C2)cc1.O=C(O)C(F)(F)F (centres undefined) | 27.7
CO[C@H]1CN(CC2CC2)[C@@H]2CCCO[C@H]12.O=C(O)C(F)(F)F | 13.63
O=C(NCCC1=CCCCC1)c1cc(-c2ccc(O)cc2)n[nH]1 | 57.62
CC(=O)N1CCCC1c1nnn2cc(-c3ccncc3)ccc12.O=C(O)C(F)(F)F (centres undefined) | 8.291
Cc1cccnc1CN1CCN(c2noc(-c3ccccc3)n2)CC1 | 100.3
CCNc1ncc(C(=O)N2CCOC(CCCc3ccccc3)C2)cn1 (centres undefined) | 13.88
COc1ccc(OCCN2CCC(N3CCNC3=O)CC2)cc1 | 47.29
Cc1cc(C)cc(N2CCN(C(=O)CCN3C[C@@H]4CC[C@H]3C4)CC2=O)c1 | -4.633
Cc1cnn(CCNCc2csc(-c3ccc(C)o3)n2)c1 | 64.15
O=C(O)CCC(=O)Nc1nn(Cc2ccccc2Cl)cc1Cl | 2.15
Fc1ccc(CN2CCC3(CC2)CCN(c2ncccn2)CC3)cc1.O=C(O)C(F)(F)F.O=C(O)C(F)(F)F | -1.526
C[C@]1(O)CN(Cc2ncccc2F)CC[C@@H]1Oc1cccc(F)c1 | 32.25
COCCN1CCc2c(c(COc3cccnc3)nn2C)C1.O=C(O)C(F)(F)F.O=C(O)C(F)(F)F | 5.842
Cc1ccc(-n2nnc(C(=O)NCC3CCCCC3)n2)cc1 | 10.71
CC(C)(C)c1cc(CN2C[C@H]3CC[C@@H]2CN(Cc2cscn2)C3)n[nH]1 | 92.4
Cn1cc(CN2C[C@H]3CCC[C@@]3(COCC3CC3)C2)cn1.O=C(O)C(F)(F)F | 12.92
Cc1cc2nc(C(C)C)cc(NCCNc3ncccc3C)n2n1 | -16.57
CN(C)CCN1C(=O)C2(CCN(CC3CC3)CC2)c2ccccc21.O=C(O)C(F)(F)F.O=C(O)C(F)(F)F | 2.693

Compound | Percent Effect [%]
CC(C)Nc1ncnc2c1CCN(C(=O)[C@H]1CCCO1)CC2 | -13.05
O=C(NC[C@]12COC[C@H]1CN(Cc1ccco1)C2)c1ccccc1.O=C(O)C(F)(F)F | -18.08
O=C(c1cc(COc2ccc3c(c2)OCO3)[nH]n1)N1CCSCC1 | 62.66
O=C(Nc1ccccn1)C1(n2cnnn2)CCCCC1 | 4.562
COc1ccccc1OCCC(=O)N1CCCCC1c1nccs1 (centres undefined) | -0.6566
CC(C)N(Cc1ccccn1)Cc1nc2c(cnn2C)c(=O)[nH]1 | 66.99
O=C(CN1CCOC(CNc2cccnn2)C1)N1CCCCC1 (centres undefined) | 57.16
CCC[C@]12CN3C[C@](CCC)(CN(C1)C3c1[nH]c(=O)[nH]c(=O)c1C)C2=O (some centres undefined) | -14.28
CC(CN1CCOCC1)n1cncc1-c1ccc2c(c1)CCCN2C.Cl (centres undefined) | -23.4
Cc1cc(F)ccc1N1CCC(N2C[C@@H](CN(C)C)[C@@H](CO)C2)CC1 | 101.8
O=C(O)C(F)(F)F.O=C(O)C(F)(F)F.c1ccc(CN2CCn3c(Cn4cncn4)cnc3C2)nc1 | 0.3776
CNC(=O)[C@H]1C[C@@H]2CCN(Cc3ccncc3)C[C@H]2O1.O=C(O)C(F)(F)F.O=C(O)C(F)(F)F | -3.411
Cl.O=C(C1CCC1)N1C[C@@H](c2ccsc2)[C@@H]2CN(C3CCCCC3)CC[C@@H]21 | -50.24
Cc1cnc(NC(=O)c2csc(NC3CCCC3)n2)s1 | 106.1
Cc1cnn(CC2CCCN2Cc2nnc(C3CC3)n2C)c1 (centres undefined) | 10.04
CC(C)CCN1C2(CCN(Cc3nccs3)C2)c2ccccc2S1(=O)=O.O=C(O)C(F)(F)F (centres undefined) | 47.98
Clc1cccc(N2CCC(NCc3cc[nH]n3)C2)c1 (centres undefined) | -2.653
CCCS(=O)(=O)N1C[C@@H](Oc2ncccc2F)[C@H]2OCCC[C@H]21.O=C(O)C(F)(F)F | -14.35
CCO[C@H]1CN(CC2CCOCC2)[C@@H]2CCCO[C@H]12.O=C(O)C(F)(F)F | 43.93
Cc1ccc2[nH]c(CN(C)Cc3n[nH]c4c3CCC4)nc2c1 | 98.03
COc1ccc(-c2nc(CNC(C)Cn3cccn3)cs2)cc1 (centres undefined) | 58.05
CNC(=O)C1Cn2ccnc2C2(CCN(Cc3cccc(C)n3)CC2)O1.O=C(O)C(F)(F)F (centres undefined) | -1.384
Cc1nc(-c2cncnc2C2CCCNC2)no1.Cl.Cl (centres undefined) | -15.54
COc1ccc2[nH]cc(C(=O)CNc3nccs3)c2c1.I | 0.8623
Cc1noc(C)c1CN1C(=O)[C@H]2CC[C@@H]1CN(C(=O)c1cscn1)C2 | 9.12
COc1ccccc1OCCNCCn1cccn1 | -4.408
Cc1nc(CNCC2Cn3nncc3CO2)cs1.O=C(O)C(F)(F)F (centres undefined) | 3.892

Compound | Percent Effect [%]
O=C(CCn1cc(Cl)cn1)N1C[C@@H]2CC[C@H](C1)N(Cc1ccccn1)C2 | 7.885
N#Cc1ccc(C(=O)N2CC[C@H]3[C@@H]2CCC(=O)N3c2cccnc2)cc1.O=C(O)C(F)(F)F | 0.7242
CN(C)C(=O)COCC1CN(Cc2ccco2)Cc2ncn(C)c21.O=C(O)C(F)(F)F.O=C(O)C(F)(F)F (centres undefined) | 31.48
C=Cc1ccc(CN2C(=O)C3(CCNCC3)Nc3ccccc32)cc1 | 97.35
COCCN1CCc2c(cnc(-c3ccoc3)c2C(=O)O)C1.O=C(O)C(F)(F)F | -43.35
CNC(=O)CN1CC[C@H]2CN(C(=O)c3cc[nH]n3)C[C@H]2C1.O=C(O)C(F)(F)F | 6.516
CC(C)CN1CCC2(C=C(C(=O)NC3CC3)c3ccccc32)CC1.O=C(O)C(F)(F)F | -0.1524
CCCNCc1ncc(C)c(OC)c1C | -10.29
CC(C)NC(=O)CNC(=O)c1csc(Cc2ccccc2F)n1 | -1.27
CCCc1nc(NCCCO)c2c(n1)c(C)nn2CC | 24.94
CCn1nc(C)c(CN(CCCN(C)C)Cc2ccccn2)c1C | -9.336
Cc1ccc(CN2CCOCC3(CCN(Cc4cccs4)C3)C2)o1.O=C(O)C(F)(F)F.O=C(O)C(F)(F)F (centres undefined) | -11.36
Cl.O=C(CN1CCCC1=O)N1CCC(O)(Cn2ccc3ccncc32)CC1 | 9.776
CN1CCCC2(CCN(Cc3cncn3C3CCCCC3)C2)C1=O (centres undefined) | 13.88
Cc1nc(CN(C)C)cc(N2CCCC(COc3ccc(F)cc3)C2)n1 (centres undefined) | 82.2
CC(C)(C(=O)NCC(N)=O)c1ccccc1F | 8.109
COCCn1c(-c2cccc(OC)c2)cnc1NC(=O)NCC(C)C | 22.14
O=C1CN(Cc2nnc(-c3ccc(Br)cc3)o2)CCN1 | 1.317
Cc1ccccc1CNC(=O)Cc1c(C)nc2cc(=O)[nH]n2c1C | 17.46
CO[C@@H]1CO[C@@]2(CCCN(Cc3nc(C)cs3)C2)C1.O=C(O)C(F)(F)F | 0.7459
CCC(C)N1CCc2nc(N3CCCC3)nc(NC(C)C)c2C1 (centres undefined) | -2.093
Cc1nc(C)n(CC2CCCN2Cc2nc3ccccc3n2C)n1 (centres undefined) | -5.876
CCN1C(=O)C2(CCN(CCN(C)C)CC2)c2ccccc21.O=C(O)C(F)(F)F.O=C(O)C(F)(F)F | -13.81
CCOc1ccccc1-c1cc(N)[nH]n1.Cl | -11.82
CN(CCCc1ccccc1)Cc1nc2c(cnn2C)c(=O)[nH]1 | 59.96
